The source made the active and inactive calls.
Experiments:
[1] = system: PRMT1 (protein arginine N-methyltransferase 1); assay: PRMT1 binders on small-molecule microarrays, primary screen, biochemical, small-molecule microarray, 635 nm fluorescence (AID 1088); conditions: small-molecule microarray binding, higher = more signal;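 further: binding of Prmt1 protein to compounds spotted on small-molecule microarray slides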
[2] = yeast growth modulation, basal conditions, primary screen, YJM789 clinical isolate, OD600, 24 h (AID 1089);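 further: growth of clinical yeast isolate S. cerevisiae YJM 789 seeded 1000 cells per well; test concentration not given here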; conditions: S. cerevisiae YJM789 growth, higher = more signal, called active from +8 up or from −8 down
[3] = fission yeast growth modulation, primary screen, strain 972, OD600, 24 h, no modulator (AID 1090);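 further: basal condition with compound alone and no growth modifier present; test concentration not given here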; conditions: S. pombe 972 growth, higher = more signal, called active from +8 up or from −8 down
[4] = S. cerevisiae growth modulation with rapamycin, primary screen, strain BY4716, OD600, 96 h (AID 1091); conditions: higher = more signal, called active from +8 up or from −8 down; further: test concentration not given here
[5] = target: Torsin-1A-interacting protein 2 (Homo sapiens) (UniProt Q8NFQ8); assay: LULL1 binders on small-molecule microarray, primary screen, cell lysate, human LULL1 lysate, 635/667 nm fluorescence (AID 1092); conditions: hLULL1 lysate binding, 635 nm fluorescence, higher = more signal;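 further: probe is lysate of COS7 cells overexpressing human LULL1; score merges per-feature 667 nm fluorescence with signal-to-noise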
Chain of Torsin-1A-interacting protein 2 (Homo sapiens) (Q8NFQ8 whole entry, looked up): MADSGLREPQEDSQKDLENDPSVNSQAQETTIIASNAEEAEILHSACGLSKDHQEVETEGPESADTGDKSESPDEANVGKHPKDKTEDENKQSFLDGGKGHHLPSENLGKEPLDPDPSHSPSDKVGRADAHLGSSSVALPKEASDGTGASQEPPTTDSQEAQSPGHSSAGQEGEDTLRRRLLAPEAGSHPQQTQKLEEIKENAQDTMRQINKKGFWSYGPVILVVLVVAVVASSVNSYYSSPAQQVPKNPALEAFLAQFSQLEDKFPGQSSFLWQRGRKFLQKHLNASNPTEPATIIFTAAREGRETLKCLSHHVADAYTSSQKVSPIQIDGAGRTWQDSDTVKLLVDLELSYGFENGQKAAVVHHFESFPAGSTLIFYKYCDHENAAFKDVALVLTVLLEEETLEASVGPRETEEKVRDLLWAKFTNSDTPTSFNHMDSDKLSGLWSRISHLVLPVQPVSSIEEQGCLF

[6] = E. coli growth modulation, two-sided OD650, primary screen, E. coli filamentation project, strain DRC41, 24 h (AID 1093); conditions: OD650, 24 h, higher = more signal, called active from +8 up or from −8 down;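 further: MC1000 strain lacking acrAB efflux and sulA so SOS filamentation is blocked; test concentration not given here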
[7] = small-molecule microarray binders of probe aLefty2, primary screen, biochemical, biotinylated probe, 635/667 nm fluorescence (AID 1094); conditions: higher = more signal;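 further: score merges spot fluorescence near 667 nm with spot signal-to-noise ratio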
[8] = system: Noggin (protein binding on small-molecule microarray); assay: Noggin binders on small-molecule microarray, primary screen, biochemical, 635/667 nm fluorescence (AID 1095); conditions: 635 nm fluorescence, higher = more signal;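 further: score merges 667 nm feature fluorescence with signal to noise over triplicate slides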
[9] = target: Neurogenic locus notch homolog protein 3 (Homo sapiens) (UniProt Q9UM47); assay: NOTCH3 binders on small-molecule microarray, primary screen, biochemical, 635/667 nm fluorescence (AID 1096); conditions: NOTCH3 binding, 635 nm fluorescence, higher = more signal
Chain of Neurogenic locus notch homolog protein 3 (Homo sapiens) (Q9UM47 whole entry, looked up): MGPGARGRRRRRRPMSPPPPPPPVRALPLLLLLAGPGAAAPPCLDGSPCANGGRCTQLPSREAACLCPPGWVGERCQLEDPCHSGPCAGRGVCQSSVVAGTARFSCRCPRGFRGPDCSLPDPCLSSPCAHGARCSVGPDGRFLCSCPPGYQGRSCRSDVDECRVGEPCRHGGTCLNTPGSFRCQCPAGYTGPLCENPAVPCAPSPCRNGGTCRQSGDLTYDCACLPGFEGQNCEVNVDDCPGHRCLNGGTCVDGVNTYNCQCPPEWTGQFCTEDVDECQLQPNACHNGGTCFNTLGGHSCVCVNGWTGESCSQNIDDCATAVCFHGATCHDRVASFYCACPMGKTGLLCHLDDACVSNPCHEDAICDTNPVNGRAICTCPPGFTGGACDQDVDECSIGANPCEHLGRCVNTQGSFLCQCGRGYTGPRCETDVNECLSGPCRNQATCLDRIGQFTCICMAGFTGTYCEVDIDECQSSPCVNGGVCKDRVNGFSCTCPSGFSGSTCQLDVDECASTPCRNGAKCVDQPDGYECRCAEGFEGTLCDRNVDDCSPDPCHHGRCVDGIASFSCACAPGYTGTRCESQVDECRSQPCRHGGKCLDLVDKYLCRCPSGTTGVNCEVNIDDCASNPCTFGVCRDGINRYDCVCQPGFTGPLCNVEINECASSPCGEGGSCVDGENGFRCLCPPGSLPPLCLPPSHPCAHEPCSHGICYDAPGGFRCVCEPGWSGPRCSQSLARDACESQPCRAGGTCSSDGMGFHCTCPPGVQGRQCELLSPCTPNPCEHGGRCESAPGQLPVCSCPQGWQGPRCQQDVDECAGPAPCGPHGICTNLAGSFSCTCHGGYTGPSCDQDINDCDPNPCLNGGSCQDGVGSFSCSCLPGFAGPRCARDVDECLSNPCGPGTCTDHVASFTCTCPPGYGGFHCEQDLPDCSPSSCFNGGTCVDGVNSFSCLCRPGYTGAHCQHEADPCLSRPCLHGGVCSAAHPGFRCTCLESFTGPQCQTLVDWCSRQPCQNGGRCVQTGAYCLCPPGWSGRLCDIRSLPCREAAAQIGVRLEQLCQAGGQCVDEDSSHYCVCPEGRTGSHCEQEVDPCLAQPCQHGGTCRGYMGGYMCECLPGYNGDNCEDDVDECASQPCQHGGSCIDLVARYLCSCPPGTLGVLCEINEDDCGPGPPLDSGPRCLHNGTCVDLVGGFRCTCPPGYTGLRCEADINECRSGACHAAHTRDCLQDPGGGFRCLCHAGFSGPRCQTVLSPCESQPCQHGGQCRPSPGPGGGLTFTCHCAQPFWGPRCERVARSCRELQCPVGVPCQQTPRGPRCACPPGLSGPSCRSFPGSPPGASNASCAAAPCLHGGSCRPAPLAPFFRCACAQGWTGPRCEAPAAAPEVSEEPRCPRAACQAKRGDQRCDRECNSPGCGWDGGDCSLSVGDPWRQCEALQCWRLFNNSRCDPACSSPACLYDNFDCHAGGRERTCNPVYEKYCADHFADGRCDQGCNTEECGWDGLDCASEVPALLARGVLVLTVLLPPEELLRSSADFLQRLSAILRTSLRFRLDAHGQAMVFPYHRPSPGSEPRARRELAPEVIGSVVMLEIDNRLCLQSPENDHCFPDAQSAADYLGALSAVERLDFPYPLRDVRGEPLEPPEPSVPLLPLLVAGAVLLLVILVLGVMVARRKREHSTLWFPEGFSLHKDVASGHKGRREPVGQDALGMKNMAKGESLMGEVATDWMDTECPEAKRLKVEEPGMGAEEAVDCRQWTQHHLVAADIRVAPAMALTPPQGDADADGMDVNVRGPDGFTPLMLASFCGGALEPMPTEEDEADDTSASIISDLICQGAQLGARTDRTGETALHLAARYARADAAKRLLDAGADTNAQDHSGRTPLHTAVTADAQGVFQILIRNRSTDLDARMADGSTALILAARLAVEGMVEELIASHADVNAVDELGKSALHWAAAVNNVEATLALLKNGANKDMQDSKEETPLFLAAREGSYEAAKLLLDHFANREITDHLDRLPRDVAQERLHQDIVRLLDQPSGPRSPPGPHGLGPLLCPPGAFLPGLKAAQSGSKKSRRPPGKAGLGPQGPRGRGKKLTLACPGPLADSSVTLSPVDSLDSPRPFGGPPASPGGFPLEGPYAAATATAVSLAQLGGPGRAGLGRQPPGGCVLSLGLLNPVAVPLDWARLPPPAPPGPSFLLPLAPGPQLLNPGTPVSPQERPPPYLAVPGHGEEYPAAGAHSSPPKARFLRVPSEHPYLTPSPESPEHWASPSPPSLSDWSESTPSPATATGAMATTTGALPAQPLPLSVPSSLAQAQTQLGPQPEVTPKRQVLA

[10] = small-molecule microarray binders of probe aEGFR, primary screen, biochemical, biotinylated probe, 635/667 nm fluorescence (AID 1097); conditions: higher = more signal;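 further: probe is a biotinylated anti-EGFR antibody binding compounds printed on slides; score combines fluorescence near 667 nm and signal to noise of each spot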
[11] = system: Plasmodium falciparum Sir2 (PF13_0152, Sir2A); assay: pfSir2 binders on small-molecule microarrays, primary screen, biochemical, small-molecule microarray, 635 nm fluorescence (AID 1098); conditions: small-molecule microarray binding, fluorescence 635 nm; higher = more signal;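 further: score merges spot fluorescence intensity with its signal-to-noise ratio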
[12] = small-molecule microarray binders of probe aDKK1, primary screen, biochemical, biotinylated probe, 635/667 nm fluorescence (AID 1099); conditions: higher = more signal;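 further: score merges 667nm spot fluorescence with signal to noise across triplicate slides; reference of the scale not given here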
[13] = small-molecule microarray binders of probe aCHRDL2, primary screen, biochemical, biotinylated probe, 635/667 nm fluorescence (AID 1100); conditions: higher = more signal
[14] = splicing luciferase reporter signal modulators, primary screen, spliceosome inhibition project, cell-based, HEK293, splice +/- reporter (AID 1101); conditions: luminescence, 24 h, higher = more signal, called active from +8 up or from −8 down;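 further: HEK293 cells carrying a splicing-competent luciferase reporter gene; test concentration not given here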
[15] = target: Fibroblast growth factor 10 (Homo sapiens) (UniProt O15520); assay: FGF10 binders on small-molecule microarrays, primary screen, biochemical, small-molecule microarray, 635 nm fluorescence (AID 1102); conditions: FGF10 binding, fluorescence 635 nm, higher = more signal
Chain of Fibroblast growth factor 10 (Homo sapiens) (O15520 whole entry, looked up): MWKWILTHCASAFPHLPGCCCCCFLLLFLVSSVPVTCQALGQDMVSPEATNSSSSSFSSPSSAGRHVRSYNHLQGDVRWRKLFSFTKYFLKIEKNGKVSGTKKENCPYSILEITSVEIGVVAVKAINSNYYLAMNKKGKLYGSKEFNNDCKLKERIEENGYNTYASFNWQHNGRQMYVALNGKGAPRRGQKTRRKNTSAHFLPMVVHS

[16] = system: glycogen synthase kinase-3 (GSK3A per assay name; protocol says GSK3B); assay: GSK3 binders on small-molecule microarrays, primary screen, biochemical, small-molecule microarray, 635 nm fluorescence, GSK3A (AID 1103); conditions: small-molecule microarray binding, fluorescence 635 nm; higher = more signal; further: the record names both GSK3A and GSK3B
[17] = target: Epidermal growth factor receptor (Homo sapiens) (UniProt P00533); assay: EGFR binders on small-molecule microarrays, primary screen, biochemical, small-molecule microarray, 635 nm fluorescence (AID 1104); conditions: EGFR binding, higher = more signal;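 further: score merges 667 nm emission intensity with spot signal to noise over triplicate slides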
Chain of Epidermal growth factor receptor (Homo sapiens) (P00533 whole entry, looked up): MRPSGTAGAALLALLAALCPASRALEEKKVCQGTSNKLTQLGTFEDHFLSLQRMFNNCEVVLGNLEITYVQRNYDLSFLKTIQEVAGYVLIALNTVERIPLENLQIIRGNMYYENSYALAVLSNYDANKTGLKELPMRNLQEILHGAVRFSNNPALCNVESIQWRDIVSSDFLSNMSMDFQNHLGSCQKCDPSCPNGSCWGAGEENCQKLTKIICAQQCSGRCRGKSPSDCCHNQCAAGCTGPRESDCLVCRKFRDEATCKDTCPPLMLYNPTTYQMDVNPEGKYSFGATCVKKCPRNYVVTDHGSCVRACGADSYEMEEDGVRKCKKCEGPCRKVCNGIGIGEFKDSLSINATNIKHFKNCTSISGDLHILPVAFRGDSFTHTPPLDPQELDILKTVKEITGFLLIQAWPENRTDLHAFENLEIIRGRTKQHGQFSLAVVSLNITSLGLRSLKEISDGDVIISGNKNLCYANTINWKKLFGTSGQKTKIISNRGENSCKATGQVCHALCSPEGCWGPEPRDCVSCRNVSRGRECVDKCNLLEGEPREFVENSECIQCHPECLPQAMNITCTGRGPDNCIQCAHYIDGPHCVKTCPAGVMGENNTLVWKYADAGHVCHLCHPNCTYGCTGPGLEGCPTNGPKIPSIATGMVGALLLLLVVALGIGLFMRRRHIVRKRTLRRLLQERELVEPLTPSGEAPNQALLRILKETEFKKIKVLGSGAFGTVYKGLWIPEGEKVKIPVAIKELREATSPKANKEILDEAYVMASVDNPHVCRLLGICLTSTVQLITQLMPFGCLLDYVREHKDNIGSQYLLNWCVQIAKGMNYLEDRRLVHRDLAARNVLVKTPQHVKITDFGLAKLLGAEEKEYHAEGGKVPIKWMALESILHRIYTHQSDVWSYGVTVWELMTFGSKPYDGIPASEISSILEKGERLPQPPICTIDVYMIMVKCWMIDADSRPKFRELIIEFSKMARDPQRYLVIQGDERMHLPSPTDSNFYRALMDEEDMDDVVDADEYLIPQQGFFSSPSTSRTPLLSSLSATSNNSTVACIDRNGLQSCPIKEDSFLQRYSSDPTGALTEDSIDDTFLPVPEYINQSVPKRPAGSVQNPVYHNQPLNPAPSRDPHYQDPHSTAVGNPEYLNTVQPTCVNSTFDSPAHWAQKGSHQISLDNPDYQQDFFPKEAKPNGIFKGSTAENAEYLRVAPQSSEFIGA

[18] = target: Follistatin-related protein 3 (Homo sapiens) (UniProt O95633); assay: FSTL3 binders on small-molecule microarrays, primary screen, biochemical, small-molecule microarray, 635 nm fluorescence (AID 1105); conditions: FSTL3 binding, higher = more signal;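 further: score merges emission near 667 nm and signal to noise per printed spot across three slides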
Chain of Follistatin-related protein 3 (Homo sapiens) (O95633 whole entry, looked up): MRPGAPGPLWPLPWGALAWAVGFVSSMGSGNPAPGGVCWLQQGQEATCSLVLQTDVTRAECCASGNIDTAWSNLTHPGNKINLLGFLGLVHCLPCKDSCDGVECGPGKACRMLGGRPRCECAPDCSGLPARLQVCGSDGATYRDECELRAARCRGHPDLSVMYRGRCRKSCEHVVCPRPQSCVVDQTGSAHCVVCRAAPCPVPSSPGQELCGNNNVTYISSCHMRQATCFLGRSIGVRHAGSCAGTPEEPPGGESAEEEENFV

[19] = target: Dickkopf-related protein 1 (Homo sapiens) (UniProt O94907); assay: DKK1 binders on small-molecule microarrays, primary screen, biochemical, small-molecule microarray, 635 nm fluorescence scan (AID 1106); conditions: DKK1 binding, higher = more signal;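 further: score merges emission near 667 nm with signal to noise over three replicate slides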
Chain of Dickkopf-related protein 1 (Homo sapiens) (O94907 whole entry, looked up): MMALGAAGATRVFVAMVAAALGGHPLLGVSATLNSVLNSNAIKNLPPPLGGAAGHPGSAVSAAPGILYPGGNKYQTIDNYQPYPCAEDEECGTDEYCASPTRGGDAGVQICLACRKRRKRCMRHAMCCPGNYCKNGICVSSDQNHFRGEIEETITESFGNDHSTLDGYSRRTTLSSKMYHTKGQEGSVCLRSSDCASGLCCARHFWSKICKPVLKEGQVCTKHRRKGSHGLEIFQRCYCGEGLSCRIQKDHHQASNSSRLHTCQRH

[20] = system: Inhibin beta A chain (activin A); assay: INHBA (activin A) binders on microarrays, primary screen, biochemical, small-molecule microarray, 635 nm fluorescence scan (AID 1107); conditions: small-molecule microarray binding, higher = more signal;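 further: mouse activin A protein probed at 4.33 µg/mL on printed slides; score merges bound-protein fluorescence near 667 nm with spot signal-to-noise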

| SMILES | composite z-score [1] | z-score [2] | z-score [3] | z-score [4] | composite z-score [5] | z-score [6] | composite z-score [7] | composite z-score [8] | composite z-score [9] | composite z-score [10] | composite z-score [11] | composite z-score [12] | composite z-score [13] | z-score [14] | composite z-score [15] | composite z-score [16] | composite z-score [17] | composite z-score [18] | composite z-score [19] | composite z-score [20] |
| --- | --- | --- | --- | --- | --- | --- | --- | --- | --- | --- | --- | --- | --- | --- | --- | --- | --- | --- | --- | --- |
| O=C1O[C@@H](c2ccccc2)[C@@H](c2ccccc2)N2[C@@H](c3ccccc3OCCO)[C@]3(C(=O)Nc4ccc(C#CCCO)cc43)[C@@H](C(=O)NC[C@H](O)c3ccccc3)[C@H]12 | 1.54 | 2.3 (inactive) | -1.71 (inactive) | 4.29 (inactive) | 3.29 | 0.535 (inactive) | 1.07 | 1.37 | 0.944 | 0.506 | 1.69 | 1.93 | 1.51 | -0.393 (inactive) | 0.428 | -0.0642 | 0.249 | 1.35 | 0.172 | 1.41 |
| C=C1C(=O)C=C2CN(C(=O)c3ccccc3)[C@@](Cc3ccc(OC)cc3)(C(=O)OC)[C@@H]12 | 1.54 | 0.573 (inactive) | 1.85 (inactive) | 10.3 (active) | 3.85 | -0.656 (inactive) | 0.68 | 0.232 | 1.01 | 0.146 | 1.14 | 1.18 | 1.18 | -2.15 (inactive) | 1.38 | 0.681 | 0.369 | 1.37 | -0.399 | 0.516 |
| CCOC(=O)C[C@H]1[C@H](OC(=O)Cc2ccc3c(c2)OCO3)[C@@H](NC(=O)c2ccc3ccccc3n2)c2cc(OCCCO)ccc2N1C(=O)Cc1ccc(OC)cc1 | 0.742 | -2.25 (inactive) | 0.154 (inactive) | -0.107 (inactive) | 1.34 | 0.647 (inactive) | 0.0071 | 1.25 | 0.55 | -0.103 | 0.435 | 0.0621 | 0.195 | -1.8 (inactive) | 0.438 | 0.25 | -0.374 | 0.882 | 0.163 | 0.257 |
| COC(=O)[C@@]1(Cc2ccccc2)[C@H]2c3cc(C(=O)N(C)C)n(CCSC(=N)N)c3C[C@H]2CN1C(=O)c1ccccc1 | 0.265 | 0.485 (inactive) | 1.12 (inactive) | 0.102 (inactive) | 2.05 | -0.0906 (inactive) | 0.169 | -0.699 | -0.0995 | -0.112 | 1.16 | 0.743 | 1 | 0.61 (inactive) | -0.315 | -0.102 | -0.649 | -0.406 | -1.49 | 1.01 |
| COC(=O)[C@@]1(Cc2ccc(OC)cc2)[C@H]2c3cc(C(=O)N4CCCC4)n(CCn4cc([N+](=O)[O-])nc4C)c3C[C@H]2CN1C(=O)c1ccccc1 | -0.153 | -0.382 (inactive) | 0.28 (inactive) | 0.725 (inactive) | 3.38 | -1.01 (inactive) | 1.25 | 0.152 | 0.413 | 0.924 | 1.2 | 2.46 | 1.33 | 0.167 (inactive) | 0.981 | 0.456 | 0.661 | 0.354 | 0.559 | 1.13 |
| C=CCNC(=O)[C@@H]1[C@H]2C(=O)O[C@H](c3ccccc3)[C@H](c3ccccc3)N2[C@H](c2ccc(OCCO)cc2)[C@@]12C(=O)Nc1ccc(C#CC3(O)CCCCCC3)cc12 | 1.45 | 1.84 (inactive) | 0.267 (inactive) | 4.71 (inactive) | 2.55 | 1.2 (inactive) | 0.0208 | 1.03 | 1.07 | 0.0519 | 1.42 | 0.535 | 0.65 | -1.43 (inactive) | 0.986 | 1.22 | 0.378 | 0.826 | 0.371 | -0.0995 |
| NC(=O)NCC#Cc1ccc2c(c1)[C@]1(C(=O)N2)[C@H](c2ccc(OCCO)cc2)N2[C@H](c3ccccc3)[C@H](c3ccccc3)OC(=O)[C@H]2[C@@H]1C(=O)O | -0.541 | 0.467 (inactive) | -0.662 (inactive) | 0.23 (inactive) | -0.143 | 0.775 (inactive) | -0.139 | -0.292 | -0.343 | -0.209 | 1.05 | 0.151 | 0.654 | -0.708 (inactive) | -0.808 | -1.84 | -0.716 | -0.567 | -0.57 | 0.993 |
| COc1ccc(C(=O)Nc2cccc(CN3C(=O)[C@@]4(O[C@@H](CC(=O)N5CCC[C@H]5CO)[C@H]([Si](C)(C)c5ccc(OC)cc5)[C@H]4C)c4ccccc43)c2)cc1 | 1.55 | -0.624 (inactive) | 0.706 (inactive) | -1.2 (inactive) | 0.983 | -0.126 (inactive) | -0.102 | 0.766 | 0.957 | -0.118 | 1.21 | -0.0379 | -0.183 | 1 (inactive) | 0.43 | 0.744 | 0.527 | 0.839 | 0.496 | 0.182 |
| COc1ccc([Si](C)(C)[C@H]2[C@H](CC(=O)N3CCC[C@H]3CO)O[C@@]3(C(=O)N(Cc4ccc(N5CCCCC5=O)cc4)c4ccccc43)[C@@H]2C)cc1 | 1.54 | -0.398 (inactive) | 0.591 (inactive) | -0.801 (inactive) | 2.51 | 2.32 (inactive) | -0.18 | 1.41 | 1.06 | -0.0531 | 1.17 | -0.28 | -0.466 | -1.16 (inactive) | 1.18 | 1.09 | 0.639 | 1.23 | 0.863 | 0.704 |
| COC(=O)[C@@]1(Cc2ccc(F)cc2)[C@H]2c3cc(C(=O)N(C)C)n(C)c3C[C@H]2CN1C(=O)c1ccccc1 | -0.97 | 0.0108 (inactive) | 0.476 (inactive) | 0.08 (inactive) | 2.54 | -0.339 (inactive) | 0.519 | -0.608 | 0.381 | 0.383 | 0.0911 | 0.903 | 0.885 | -0.84 (inactive) | 0.414 | -0.489 | -0.286 | -0.125 | -0.615 | 0.468 |

— PubChem BioAssay
